Test results: publication PMC5540273 (PLoS ONE, 2017)

These compounds were tested on SGK2. Details: concentration: 1 μM, replicates: in singlicate; n = 1.
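Note: KINOMEscan kinase panel screen.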

Compound | %Inh
O=C(Nc1n[nH]c2nc(-c3ccco3)c(Br)cc12)C1CCN(Cc2ccccc2)C1.O=C(O)[C@H](O)[C@@H](O)C(=O)O (stereo not shown) [SB-742034] | 27%
Cn1cnc2c(N)ncnc21 [SKF-97623] | 0%
COc1ccc(Nc2nccc(-c3ccc(NC(=O)c4cc5cc(F)ccc5[nH]4)cc3)n2)cc1 [GSK1229496] | 0%
CNC(=O)c1ccc(C)c(-n2c(C)cc(OCc3ccc(F)cc3F)c(Br)c2=O)c1 | 0%
Nc1nccc(-c2c(-c3ccc(F)cc3)ncn2C2CCN(Cc3ccccc3)CC2)n1 [SB-219980] | 0%
Cc1ccc(NC(=O)Nc2ccccc2)cc1-c1ccc(C(=O)Nc2ccncc2)cc1 [GSK1398471] | 0%
Fc1ccc(-c2nc[nH]c2-c2ccncc2)cc1 [SB-217360] | 0%
CC(C)c1cc(-c2ccc3c(N)n[nH]c3c2)nc(N)n1 [GSK2250882] | 0%
Fc1ccc(-c2nc3n(c2-c2ccncc2)CCS3)cc1 [GI98581] | 6%
CCc1ccc(-c2ccc3c(c2)-c2n[nH]cc2S(=O)(=O)N3C)cc1 | 0%
COc1ccc(CSc2nnc(-c3ccc4c(c3)CCO4)o2)cc1 | 0%
CSc1ccc(-c2nc3n(c2-c2ccncc2)CCC3)cc1 [SKF-105561] | 7%
COc1cccc(NC(=O)Nc2ccc(C)c(-c3ccc(C(=O)Nc4ccncc4)cc3)c2)c1 [GSK1398474] | 0%
O=c1cc(N2CCOCC2)nc2n(Cc3cccc(Cl)c3Cl)c3ccccc3n12 [GSK2299009] | 37%
COC(=O)c1cccc(NC(=O)NC2CCN(c3ccnc(Nc4ccc(F)cc4)n3)C2)c1 (stereo not shown) [GSK1379725] | 0%
O=C(Nc1n[nH]c2nc(-c3cccs3)c(Br)cc12)C1CC1 [SB-735297] | 27%
CC(=O)c1c(C)c2cnc(Nc3ccc(N4CCNCC4)cn3)nc2n(C2CCCC2)c1=O | 0%
CN1c2ccc(-c3ccc(C(N)=O)cc3)cc2-c2[nH]ncc2S1(=O)=O | 8%
CNc1cc(-c2ccc3c(N)n[nH]c3c2)nc(N)n1 [GSK2224810] | 0%

Compound | %Inh
Cn1cncc1C(=O)NC1CCN(c2ccnc(Nc3ccc(F)cc3)n2)C1 (stereo not shown) [GSK1379717] | 7%
Cn1cncc1-c1cc2c(Nc3ccc(OCc4ccccc4)cc3)ncnc2cn1 [GW281179] | 10%
COc1ccc(-c2coc3ccc(-c4nnc(C)o4)cc23)cc1 | 0%
Cc1ccc(NC(=O)Nc2ccc(Cl)cc2)cc1-c1ccc(C(=O)Nc2ccncc2)cc1 [GSK1398472] | 8%
CC(=O)c1c(C)c2cnc(Nc3ccn(C)n3)nc2n(C2CCCC2)c1=O | 0%
COc1ccc(Nc2nccc(N3CCC(NC(=O)c4cc5ccccc5s4)C3)n2)cc1 (stereo not shown) [GSK1379738] | 0%
Cc1nccc(-c2c(-c3ccc(F)cc3)ncn2CCCN2CCOCC2)n1.Cl [SB-282975] | 27%
CC[C@@H]1CO[C@H](C(=O)Nc2ccccc2)CN1c1cc(-c2ccc3c(N)n[nH]c3c2)nc(NC)n1 [GSK2376236] | 0%
NS(=O)(=O)c1cccc(N/C=C2\C(=O)Nc3ccc(S(=O)(=O)Cc4c(Cl)cccc4Cl)cc32)c1 [GSK398099] | 8%
Nc1cccc(-c2ccc3c(N)n[nH]c3c2)n1 [GSK2192730] | 6%
CCCCc1nn2ncccc2c1-c1ccnc(NC2CC2)n1 [GW684374] | 0%
CNc1nc(-c2ccc3c(N)n[nH]c3c2)cc(N2C[C@@H](C(=O)NC3CCCCC3)OC[C@H]2C)n1 [GSK2375584] | 0%
COc1cccc(C2=C(Nc3cc(Cl)c(O)c(Cl)c3)C(=O)NC2=O)c1 [SB-390767] | 11%
COc1ccc(CSc2nnc(-c3ccc4ncsc4c3)o2)cc1C(F)(F)F | 0%
Cc1c(Cn2c(C)c(C)n3c(=O)cc(N4CCOCC4)nc23)cccc1C(F)(F)F [GSK2328680] | 0%
CNc1nc(-c2ccc3c(N)n[nH]c3c2)cc(N2C[C@@H](C(=O)Nc3ccccc3)CC[C@H]2C)n1 [GSK2298859] | 0%
Cc1ccccc1-c1cc(-c2c[nH]nc2-c2ccccn2)ccn1 [GW680061] | 0%
COc1ccc(Nc2nccc(NCCNC(=O)Nc3cc(C)ccc3C)n2)cc1 [GSK1379899] | 0%
